TDP1 block – qHTS Assay for Inhibitors of Tyrosyl-DNA Phosphodiesterase (TDP1); Tyrosyl-DNA phosphodiesterase 1 (Homo sapiens), Q9NUW8; recombinant TDP1, AlphaScreen DNA substrate cleavage; Potency, µM (series often up to 130 µM), inactives show top-dose activity change, negative = inhibition, usual class: inhibitors; hit rate 0.28% among 350,000; also: nearly all actives have a fitted effect of over 40% in size
Target sequence (Q9NUW8 whole entry, looked up): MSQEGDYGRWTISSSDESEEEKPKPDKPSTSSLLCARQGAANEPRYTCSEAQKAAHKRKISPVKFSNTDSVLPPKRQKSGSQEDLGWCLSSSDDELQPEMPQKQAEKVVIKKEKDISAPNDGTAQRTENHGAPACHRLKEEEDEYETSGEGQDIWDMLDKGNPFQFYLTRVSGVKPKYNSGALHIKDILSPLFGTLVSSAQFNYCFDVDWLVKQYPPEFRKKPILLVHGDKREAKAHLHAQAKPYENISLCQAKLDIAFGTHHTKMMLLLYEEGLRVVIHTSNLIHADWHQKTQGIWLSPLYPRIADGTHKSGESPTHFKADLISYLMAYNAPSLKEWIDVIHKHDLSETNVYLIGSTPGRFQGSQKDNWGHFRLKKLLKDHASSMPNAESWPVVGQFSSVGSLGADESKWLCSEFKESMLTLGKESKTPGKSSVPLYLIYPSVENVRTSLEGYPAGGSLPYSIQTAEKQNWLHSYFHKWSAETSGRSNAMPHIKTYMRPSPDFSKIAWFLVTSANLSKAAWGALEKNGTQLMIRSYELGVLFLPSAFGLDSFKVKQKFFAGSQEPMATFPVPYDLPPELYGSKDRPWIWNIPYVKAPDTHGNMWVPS
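Compounds were preincubated with Tdp1 (1 nM final) for 15 min at room temperature before substrate (15 nM final) started a 5 min reaction; beads (10 ug/ml final) were then added for 10 min before AlphaScreen detection.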
KAT2A inh – qHTS Assay for Inhibitors of GCN5L2. hit rate 0.21% among 390,000. AID 504327, 2011. GCN5L2 HAT assay, ThioGlo1 CoA-SH fluorescence. Potency, µM (series often up to 58.9 µM), inactives show at the highest dose activity change, negative = inhibition, most hits filed as inhibitors. Histone acetyltransferase KAT2A (Homo sapiens), Q92830
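ThioGlo1-coupled HAT assay: 20nM GCN5L2, 70uM acetyl-CoA, 75uM H3(1-25) peptide, pH 7.5. Fluorescence read at 340/540nm at start and after 20 min at room temperature.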
VDR inhibitor – Inhibitors of the vitamin D receptor (VDR): qHTS | Vitamin D3 receptor (Homo sapiens), P11473 | VDR-SRC2-3 peptide fluorescence polarization, 2 h | Potency, µM, for the others: max response, negative = inhibition, hits mostly inhibitors | hit rate 0.93% among 400,000 | AID 504847, 2011
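Fluorescence polarization assay measuring small-molecule disruption of VDR binding to the coregulator peptide SRC2-3. Compounds were pin-transferred (23 nl) into the reagent mix and incubated 2 h at room temperature before reading.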
TDP1 cell noCPT – qHTS for Inhibitors of human tyrosyl-DNA phosphodiesterase 1 (TDP1): qHTS in cells in absence of CPT; DT40 Tdp1-/- hTDP1 cells, no CPT, ATP luminescence, 48 h; Potency, µM (series often up to 46.2 µM), inactives show at the highest dose activity change, negative = growth inhibition, usual class: inhibitors; hit rate 15% among 420,000; also: nearly all actives have a fitted effect of over 55% in size
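Growth kinetics read by CellTiter-Glo luminescence after ≥48 hr at 37 °C. Cells: DT40 Tdp1-/- stably carrying human TDP1, 400 per well, compound exposure in the absence of CPT (DMSO vehicle).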
DT40 TDP1 CPT – qHTS for Inhibitors of human tyrosyl-DNA phosphodiesterase 1 (TDP1): qHTS in cells in presence of CPT; chicken DT40 Tdp1-/-;hTDP1 cells + 20 nM CPT, ATP luminescence, 48 h; hit rate 12% among 420,000; Potency, µM (series often up to 46.2 µM), without a hit: at the highest dose activity change, negative = growth inhibition, most hits filed as inhibitors; AID 686979, 2013; also: nearly all actives have a fitted effect of over 55% in size
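Chicken DT40 Tdp1-/- cells complemented with human TDP1, 400 cells/well, exposed to compounds plus 20 nM camptothecin for at least 48 h at 37 C; viability read as ATP content by CellTiter-Glo luminescence.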
PLK1 PBD inh – qHTS for Inhibitors of PLK1-PDB (polo-like kinase 1 - polo-box domain): Primary Screen; hit rate 2.8% among 360,000; Serine/threonine-protein kinase PLK1 (Homo sapiens), P53350; AID 720504, 2013; Plk1 PBD binding of FITC phosphopeptide, fluorescence polarization; Potency, µM, for inactives: max response, negative = inhibition, usual class: inhibitors; also: series mostly up to about 57 µM; nearly all actives have a fitted effect of over 65% in size
* = called active by the depositor; ? = inconclusive; . = no result given; ! = not active in a repeat; [ ] = another dose, or the depositor's remark. A selection: hits, their analogues and other compounds. The true share with any hit is near 18%. Calls follow the shape of the dose curve; as a rule, active = well fitted curve in the direction sought with a large enough effect; inconclusive = small, poorly fitted or top-dose-only effect, or another doubt; inactive = no such curve, though single readings can be large; an effect the other way counts as inactive or inconclusive. % is scaled to controls: 0 for no effect and ±100 for the full control effect; potency is read from the fitted curve at half-maximal effect.

SMILES	TDP1 block	KAT2A inh	VDR inhibitor	TDP1 cell noCPT	DT40 TDP1 CPT	PLK1 PBD inh
Cc1oc2c(c1C(=O)N1CCC(C)CC1)C(=O)c1ccccc1C2=O	1.3%	0.7%	-5.3%	11.6µM*	7.31µM*	-2.4%
CCC(CC)C(=O)Nc1ccc(Nc2ccccc2)cc1	3.5%	-6.0%	-5.4%	?	?	-3.3%
O=C(c1ccco1)N1CCN(c2ccc([N+](=O)[O-])c(N3CCOCC3)c2)CC1	-2.8%	-1.2%	-3.1%	-22.1%	-2.7%	-6.2%
COCCn1c(SCC(=O)NC2CC2)nc2ccccc21	1.0%[56.1 µM]	-3.5%	-17.3%	2.6%	5.8%	-8.2%
Cc1nnc(N2CCN(c3ccccc3)CC2)c2c1nnn2Cc1ccc(F)cc1	0.0%	-9.0%	18.9%	?	16.4µM*	.
CC1(c2ccccc2)NC(=O)N(CC(=O)Nc2ccc([N+](=O)[O-])cc2)C1=O (stereo not given)	-1.2%	0.9%	1.8%	?	25.9µM*	1.0%
O=S(=O)(c1ccc2nc(Cl)c(Cl)nc2c1)N1CCN(S(=O)(=O)c2c(F)cccc2F)CC1	-13.0%	.	.	.	.	.
Cc1cccc(NC(=O)C2CCN(c3nc(C)cc(C)n3)CC2)c1	1.9%	3.3%	-1.4%	?	?	-6.7%
CCc1ccc(NC(=O)[C@H](Cc2c[nH]c3ccccc23)NC(=O)[C@@H]2Cc3ccccc3CN2)cc1	.	-12.0%	-9.8%	?	18.4µM*	-8.3%
CC1=CC(C)(C)N2C(=O)C(=Nc3ccc(O)cc3)c3cccc1c32	7.1%	-0.2%	?	3.26µM*	4.11µM*	4.74µM*
Cc1ccccc1OCC(O)CN(CCO)Cc1ccccc1 (stereo not given)	2.4%	-1.7%	-12.2%	-9.0%	-4.4%	-3.1%
CC1(Cc2ccc(Cl)cc2)C(=O)Nc2ccc(-c3cccnc3)cc21 (stereo not given)	.	.	.	11.6µM*	13µM*	-5.2%
COc1ccc2c(c1)CC(NC(=O)Nc1ccc(NC(C)=O)cc1)CO2 (stereo not given)	5.4%	-1.6%	9.4%	-6.6%	-4.7%	.
Cc1ccccc1C(=O)Nc1nc(-c2nnn(-c3ccc(C(C)C)cc3)c2C)ns1	-5.3%	-4.1%	4.3%	?	?	.
Cc1ccc(C)c(N2CCN(C(=O)c3cc(S(=O)(=O)N4CCCC4)cn3C)CC2)c1	3.9%	-7.6%	-13.5%	20.6µM*	18.4µM*	-10.0%
CC(=O)N1c2ccccc2CCc2ccc([N+](=O)[O-])cc21	2.3%	-23.6%	-7.2%	1.6%	6.7%	0.6%
O=C(CSc1nccn1Cc1ccccc1)Nc1nc2ccccc2s1	13.5%	-13.5%	5.0%	-7.1%	?	.
CCN(CC)CCCN=Cc1c(O)n(-c2ccccc2C)c(=O)c2ccccc12	1.4%	-6.3%	7.8%	-22.5%	?	-4.3%
Cc1nc(Br)c(Br)n1Cc1ccccc1	.	.	.	20.6µM*	?	-10.5%
O=C1Nc2ccc3c(c2C1=Cc1cc2c(cc1Br)OCO2)OCO3	.	.	-7.5%	4.61µM*	3.26µM*	-2.5%
O=C(CSCc1cnn(-c2ccccc2)c1-n1cccc1)NCc1ccc(F)cc1	11.4%	-2.9%	0.6%	?	?	.
CCC(=O)N1CCc2cc(S(=O)(=O)NCCC(=O)Nc3ccc(OC)c(Cl)c3)ccc21	4.7%	-2.3%	-9.1%	-77.6%	?	.
COc1cc(-c2nnc(SCC(=O)Nc3cccc(C#N)c3)o2)cc(OC)c1OC	8.6%	-5.5%	9.2%	-25.4%	-29.4%	.
CCOC(=O)c1c(NC(=O)/C=C/C(=O)O)sc(C)c1-c1ccc(Cl)cc1	5.5%	0.8%	39.8µM*	13µM*	?	-27.7%
COc1cc(/C=C2\SC(=S)N(NC(=O)c3cccc(O)c3)C2=O)ccc1O	.	-15.0%	3.3%	23.1µM*	16.4µM*	26.3%
SMILES	TDP1 block	KAT2A inh	VDR inhibitor	TDP1 cell noCPT	DT40 TDP1 CPT	PLK1 PBD inh
COc1c(O[C@@H]2O[C@H](CO)[C@@H](O)[C@H](O)[C@H]2O)cc2c(c1OC)-c1ccc(SC)c(=O)cc1C(NC(C)=O)CC2 (stereo not given in full)	.	-15.9%	-8.1%	5.1%	7.6%	1.7%
C/C(=C(/CCO)SS/C(CCO)=C(\C)N(C=O)Cc1cnc(C)nc1N)N(C=O)Cc1cnc(C)nc1N	.	-2.7%	31.6µM*	.	.	.
Cc1ccc(S(=O)(=O)Nc2ccc(-c3cn4ccc(C)cc4n3)cc2)cc1	0.0%	-9.2%	?	14.6µM*	?	?
CCOc1ccc(NC(=S)NC(=O)/C=C/c2ccc(OC)c(OC)c2)c([N+](=O)[O-])c1	-3.8%	0.3%	-11.4%	?	?	?
CCCCc1nnc(NC(=O)c2ccccc2OCc2c(C)noc2C)s1	-10.9%	-5.2%	9.2%	23.1µM*	16.4µM*	4.8%
COC(=O)c1ccc(C2c3c(-c4ccccc4O)n[nH]c3C(=O)N2Cc2ccncc2)cc1 (stereo not given)	4.7%	1.1%	14.8%	?	18.4µM*	.
CCn1c(CN2CCC(C)CC2)nc2cc(NC(=O)c3cccc([N+](=O)[O-])c3)ccc21	0.5%	1.1%	-2.4%	23.1µM*	14.6µM*	.
COc1ccc(-c2nc3ccc(Cl)cn3c2Cc2ccccc2C(F)(F)F)cc1OC	.	.	.	16.4µM*	18.4µM*	2.4%
c1ccc(CNc2nc(NCc3cccs3)nc3ccsc23)cc1	.	.	.	11.6µM*	18.4µM*	-5.6%
CNCC(=O)NC(CCCN=C(N)N)C(=O)NC(C(=O)NC(Cc1ccc(O)cc1)C(=O)NC(C(=O)NC(Cc1cnc[nH]1)C(=O)N1CCCC1C(=O)NC(C)C(=O)O)C(C)C)C(C)C (stereo not given)	.	0.9%	-4.9%	.	.	.
Clc1ccc2c(N3CCOCC3)ccnc2c1	.	-3.9%	-12.5%	?	-27.1%	2.1%
